“And” between values parts separate entries of the source, which are not always exact repeats. Equal values may be shown once. Where a name gives a salt, the structure may show the parent alone.
Columns and labels:
Experiment in all cases: cell viability relative to vehicle control; higher = less cytotoxic
Conditions in all cases: 10 µM
K562 = tested on: K562
Procedure, shortened: (§1)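 CRISPR-edited mutant clones and isogenic wild-type clones from four leukaemia lines were screened against Selleck bioactive, kinase and epigenetic probe libraries, with identity-inconsistent compounds excluded. Each compound was acoustically dispensed at a single 10 µM dose into 384-well plates holding 2000 cells in 50 µL medium per well. After 48 h the supernatant was removed and CellTiter-Glo luminescence was read. Viability was expressed as percent of the on-plate vehicle control and analysed in Genedata Screener.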

MARIMO = tested on: MARIMO
Procedure, shortened: as §1

MOLM14 = tested on: MOLM14
Procedure, shortened: as §1

OCI-AML2 = tested on: OCI-AML2
Procedure, shortened: as §1

Structure (SMILES)	cell viability (K562; SRSF2 genotype: SRSF2 P95H/wt)	cell viability (K562; SRSF2 genotype: SRSF2 wt/wt) [%]	cell viability (MARIMO; SRSF2 genotype: SRSF2 P95H/wt) [%]	cell viability (MARIMO; SRSF2 genotype: SRSF2 wt/wt) [%]	cell viability (MOLM14; SRSF2 genotype: SRSF2 P95H/wt) [%]	cell viability (MOLM14; SRSF2 genotype: SRSF2 wt/wt) [%]	cell viability (OCI-AML2; SRSF2 genotype: P95H/wt) [%]	cell viability (OCI-AML2; SRSF2 genotype: wt/wt) [%]
COc1cc(CO)ccc1O [Vanillyl Alcohol]	97.3% and 89.7%	88.8	94.9	100	92.1	95.9	92.4	91.7
Nc1nc2c(ncn2COCCO)c(=O)[nH]1 [Acyclovir (Aciclovir)]	98% and 101%	95.1	99.2	98.3	103	99.1	105	102
C=CCn1c(=O)c2cnc(Nc3ccc(N4CCN(C)CC4)cc3)nc2n1-c1cccc(C(C)(C)O)n1	8.01% and 13.9%	10.5	11.7	6.8	11.6	4.1	9.17	8.01
CCN(CC)CCN(Cc1ccc(-c2ccc(C(F)(F)F)cc2)cc1)C(=O)Cn1c(SCc2ccc(F)cc2)nc(=O)c2c1CCC2	0.31% and 0.26%	0.26	0.34	0.46	0.23	0.24	0.22	0.29
COc1ccc(/C=C/c2cc(O)cc(O[C@@H]3O[C@H](CO)[C@@H](O)[C@H](O)[C@H]3O)c2)cc1O [Rhapontin]	86.2% and 86.1%	92.3	85.4	99.8	90.7	99.3	89.1	95.5
COc1cc2c(=O)c(-c3ccc(O)cc3)coc2cc1O [Glycitein]	97.5% and 92.1%	102	95.4	90.8	93.7	98.1	90.3	82.3
Cn1cc(-c2ccc3c(c2)CCN3C(=O)Cc2cccc(C(F)(F)F)c2)c2c(N)ncnc21	37.6% and 52.8%	39.2	60.5	62.1	16.1	16	26.3	28.8
C[C@H](N[C@@H](CCc1ccccc1)C(=O)O)C(=O)N1CCC[C@H]1C(=O)O [Enalaprilat dihydrate]	103% and 100%	100	98.7	109	102	103	99.4	108
C[C@]12CC[C@@H]3c4ccc(O)cc4CC[C@H]3[C@@H]1CC[C@@H]2OC(=O)CCC1CCCC1 [Estradiol Cypionate]	91.5% and 90.9%	91.3	86.9	81.6	75	84.1	55.4	53.1
O=C1C(=O)N(Cc2ccc(Cl)c(Cl)c2)c2ccccc21 [Apoptosis Activator 2]	62.4% and 47.9%	37.7	25.5	33.1	3.92	1.81	32	13.7
NS(N)(=O)=O [Sulfamide]	104% and 96%	108	98.6	103	102	107	98.4	108
Cc1cnc(Nc2ccc(F)cc2Cl)nc1-c1c[nH]c(C(=O)NC(CO)c2cccc(Cl)c2)c1 (stereo not drawn)	60.8% and 83.2%	72.9	44.9	46	58.5	48.1	47.4	47.7
C=C1CC[C@H]2O[C@]2(C)CC[C@@H]2[C@@H]1CC2(C)C [Caryophyllene oxide]	100% and 97%	105	102	105	103	107	112	98
CCCc1nc(C)c2c(=O)[nH]c(-c3cc(S(=O)(=O)N4CCN(CC)CC4)ccc3OCC)nn12 [Vardenafil Hydrochloride Trihydrate (Vivanza]	99.1% and 107%	97.1	110	108	105	106	135	115
C[C@H]1Oc2cc(cnc2N)-c2c(nn(C)c2C#N)CN(C)C(=O)c2ccc(F)cc21	102% and 95.5%	99.1	91.1	91	119	106	94.9	104
Nc1nnc(-c2cccc(Cl)c2Cl)c(N)n1 [Lamotrigine]	95.7% and 94.8%	95	94.7	107	102	103	101	98.3
CN1CCC[C@@H]1CCO[C@](C)(c1ccccc1)c1ccc(Cl)cc1 [Clemastine Fumarate]	83.6% and 82.3%	81.6	74.2	77.3	71.3	78.4	81.7	78.8
CC[C@H]1OC(=O)[C@H](C)[C@@H](O[C@H]2C[C@@](C)(OC)[C@@H](O)[C@H](C)O2)[C@H](C)[C@@H](O[C@@H]2O[C@H](C)C[C@H](N(C)C)[C@H]2O)[C@](C)(O)C[C@@H](C)[C@@H]2N[C@@H](COCCOC)O[C@H]([C@H]2C)[C@]1(C)O [Dirithromycin]	98.3% and 98%	98.5	97.1	109	98.7	102	94.6	107
C1=Cc2ccccc2Nc2ccccc21 [Iminostilbene]	101% and 95.4%	98.1	95.5	113	105	108	106	92.6
CC1(C)O[C@@H]2C[C@H]3[C@@H]4CCC5=CC(=O)C=C[C@]5(C)[C@H]4[C@@H](O)C[C@]3(C)[C@]2(C(=O)CO)O1 [Desonide]	97.9% and 104%	102	102	110	106	100	104	121
Cc1ccc(/C=C2/C(=O)C3(C)CCC2C3(C)C)cc1 (stereo not drawn) [4-Methylbenzylidene camphor]	105% and 97.8%	96.1	90	108	95.5	104	89.4	99.7
